We go through 40 compounds from PubChem BioAssay (NCI).

Compounds without any hit were thinned out: in the full panel of roughly 83,000, 20% have a hit.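 Note: values are percent growth. 100 is the growth of untreated cells, values between 100 and 0 indicate rising inhibition; between -100 and 0 indicates cell death.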 Unmarked numbers belong to inactive results. The source made the active and inactive calls.

The test system of the experiment is TK-10 renal. The experiment can be described thus: NCI-60 one-dose screen, 48 h (100 = growth as untreated, 0 = no growth, -100 = all killed). The conditions noted are these: 10 µM unless noted. As for the experimental part:
Growth inhibition of the TK-10 human tumor cell line is measured as a screen for anti-cancer activity. Cells are grown in 96 well plates and exposed to the test compound for 48 hours. Compounds are tested at a single concentration, which is 10^-5 M for most compounds. The reported endpoint is percent growth (GI% or GIPRCNT), where numbers from 0 - 100% represent growth inhibition, and numbers from -100% - 0 represent cell death. For example, a value of 40 represents 60% growth inhibition. A value of 0 means no net growth occurred over the course of the experiment. A value of -40 indicates 40% of cells at the beginning of the experiment died by the end of the experiment. A value of -100 means all cells are dead at the end of the experiment.
NCI-60 Human Tumor Cell Lines Screen was performed using the standard one-dose NCI protocol, which is described in more detail at https://dtp.cancer.gov/discovery_development/nci-60/default.htm.
Compounds with GIPRCNT values below 10 were considered active. Activity score was based on GIPRCNT using the following formula: […]
Score is 0 for GIPRCNT values of 100 or above, 50 for GIPRCNT values of 0, and 100 for GIPRCNT values of -100.
With `CCN(CC)c1ccc(-c2cc(-c3cc(OC)c(OC)c(OC)c3)nc(N3CCOCC3)c2C#N)cc1`, the growth is 49.4%.
Take `COc1ccc(S(=O)(=O)N2CC3(COC3)C2)cc1NC(=O)c1[nH]c(C)c2c1CCCCC2=O`: the growth was 17.5%.
To `CON1C(=O)CC[C@]2(C)[C@H]3CC[C@@H]4C([C@@]5(C)CCC(=O)O5)CC[C@@]4(C)[C@]3(C)CC[C@H]2C1(C)C` (stereo not given in full) belongs 97.8%; to `N#Cc1cnn(-c2nc3c(Cl)cccc3s2)c1N`, 92.7%.
To `CC[C@@H]1O[C@H](O[C@@H](c2cnc[nH]2)[C@H](NC(=O)c2nc([C@H](CC(N)=O)NC[C@@H](N)C(N)=O)nc(N)c2C)C(=O)N[C@H](C)[C@H](O)[C@H](C)C(=O)N[C@@H](C(=O)NCCc2nc(-c3nc(C(=O)NCCCCN=C(N)N)cs3)cs2)[C@@H](C)O)[C@H](O[C@@H]2O[C@H](CO)[C@H](O)[C@H](OC(N)=O)[C@@H]2O)[C@H](C)[C@@H]1C` belongs 71.9%; to `CCN1CCN(c2nc(NCCCNc3ccnc4cc(Cl)ccc34)c3ccccc3n2)CC1`, 42.3%.
With `O=Nc1c(O)c(Cl)cc2ccccc12`, the growth was 66.3%.
The result for `COc1ccc(S(=O)(=O)N2CCN(C)CC2)cc1NC(=O)c1[nH]c(C)c2c1CCCCC2=O` reads 33.4%; that for `COc1cc2nc(N3CCCC3)nc(NCC3CCCCC3)c2cc1OC`, -34.7% (active); that for `CC1=C[C@H]2c3c(c(O)c(O)c4oc5c(C)cccc5c(=O)c34)[C@H](c3cc(O)c(O)c4oc5c(C)cccc5c(=O)c34)[C@H]2C(C)(C)C1`, 31.2%.
To `COc1ccc(Nc2nc(SC)nc(-c3cccc([N+](=O)[O-])c3)c2C#N)cc1` belongs 84%.
The result for `C/C1=C\CC[C@@]2(C)O[C@H]2[C@H]2OC(=O)C(CN3CCN(CC4C(=O)O[C@H]5[C@H]4CC/C(C)=C/CC[C@@]4(C)O[C@@H]54)CC3)[C@@H]2CC1` (stereo not given in full) reads 89.7%; that for `Cc1ncc(C(=O)Nc2ccc(CN3CCN(C)CC3)c(C(F)(F)F)c2)cc1C#Cc1cnc2cccnn12`, -3.71% (active).
`O=C(Oc1cccnc1)c1ccsc1Nc1ccnc(C(F)(F)F)c1`: the growth was 94.8%.
The result for `N#Cc1nnn(-c2ccc(S(N)(=O)=O)cc2)c1NC(=O)CCl` reads 96.4%; that for `C=C(C)[C@@H]1CC[C@]2(C(N)=O)CC[C@]3(C)[C@H](CC[C@@H]4[C@@]5(C)C/C(=C/c6ccco6)C(=O)C(C)(C)[C@@H]5CC[C@]43C)[C@@H]12`, 105%.
To `O=C1Nc2cc(-c3ccc(O)cc3)ccc2/C1=C/c1ccc[nH]1` belongs 17.7%; to `CC/C=C\C[C@H](O)C/C=C1/C(=O)C=C[C@@]1(C)C/C=C\CCCC(=O)OC`, 95.9%; to `COc1cc2c(cc1-c1c(C)noc1C)ncc1nc(-c3ccccn3)n([C@H](C)COC(F)F)c12`, 33%.
As to `O=C(/C=C/c1ccc(C(F)(F)F)cc1)Nc1ccc(C=C2c3ccccc3C(=O)c3ccccc32)cc1`, the growth is 70.2%.
The result for `OCCNc1nccc(N2CCN(c3ccnc4cc(Cl)ccc34)CC2)n1` reads 94.4%; that for `CCCN1CCN(c2ccc3nc(-c4ccc5nc(-c6ccc(OCC)cc6)[nH]c5c4)[nH]c3c2)CC1`, 69%; that for `C=C1c2nc3ccccc3n2C=C(c2cccc(Cl)c2)N1Cc1ccc(OC)cc1`, 30.8%.
The result for `C=CC(COC(c1ccccc1)(c1ccccc1)c1ccccc1)N(CC)CC` (stereo not given) reads 79.8%.
Regarding `Cc1oc(-c2ccc(Cl)cc2Cl)cc1C(=O)Nc1nccs1`, the growth was 103%.
Turning to `COc1ccc(-n2nc(C)c3c(Nc4ccc(NC(=O)Nc5ccc(Cl)c(C(F)(F)F)c5)cc4)ncnc32)cc1`, the growth was 5.29% (active).
As for `COc1ccc(-n2nc(C)c3c(Nc4ccc(NC(=O)Nc5cccc(C(F)(F)F)c5)cc4)ncnc32)cc1`, the growth is 10.7%.
With `CCOc1ccc(-n2nc(C(=O)Nc3ccccc3)nc2-c2cc(OC)c(OC)c(OC)c2)cc1`, the growth is 72.4%.
To `CCCCC[C@H]1C/C=C2/C(=O)C=C[C@@H]2C/C=C\CCCC(=O)O1` belongs -59.4% (active); to `COc1cc(C(=O)/C=C/c2cccnc2Nc2ccc(Cl)cc2)cc(OC)c1OC`, -68.5% (active); to `Cc1ccc(NC(=O)C2CCC(CN3CCN(C)CC3)CC2)cc1Nc1nccc(-c2cccnc2)n1` (stereo not given), 121%.
To `O=S(=O)(Nc1ccc(OC(F)F)cc1)c1ccc(-c2cnc(C3CC3)o2)cc1` belongs 102%; to `Cc1ccc(/C=C2\SC(=S)N(CC(=O)NCCCN3CCOCC3)C2=O)cc1`, 117%; to `O=c1oc2c(C(F)(F)F)cccc2cc1-c1csc(Nc2ccc(OCCF)cc2)n1`, 59.7%.
As to `CCNC(=O)Oc1ccc(/C(=C(\C)c2ccc(Cl)cc2)c2ccc(OCCN3CCCCC3)cc2)cc1`, the growth was 83.7%.
To `O=C1c2c(O)cc(O)cc2-c2c(-c3ccc(O)cc3)oc3cc(O)cc1c23` belongs 63.4%; to `CCn1c(Cc2ccccc2Nc2c(Cl)cccc2Cl)nnc1SCC(=O)NN1C(=O)/C(=C/c2cc(OC)c(O)c(OC)c2)SC1=S`, 70%; to `N#CCCN=Nc1c(O)[nH]c2ccc([N+](=O)[O-])cc12`, 108%.
The result for `O=C1/C(=C/c2ccc(OCCCOc3ccc(Cl)cc3)cc2)N=C2SCCCN12` reads 72.7%.
The result for `CN(C)S(=O)(=O)c1ccc(S(=O)(=O)Nc2cccc(Cl)c2N2CCCCC2)cc1` reads 102%.
